PubChem BioAssay (NCI)
Where “and” joins values, the source holds several entries; their conditions need not be identical. Equal values may be shown once. Compounds without any hit were thinned out: in the full panel of roughly 83,000, 20% have a hit.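 Percent growth is the endpoint: 0 to 100 indicates growth inhibition (40 means 60% inhibition), 0 means no net growth, and negative values indicate cell death.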 Calls of active or inactive are those of the source. How the source made its calls: active means growth percent below 10; inactive means the rest.

How the values were obtained:
Assay in all cases: NCI-60 one-dose screen, 48 h (100 = growth as untreated, 0 = no growth, -100 = all killed)
Details in all cases: 10 µM unless noted
[1] = tested on: HCT-15 colon
[2] = tested on: HT29 colon
[3] = tested on: SNB-75 CNS
[4] = tested on: SNB-19 CNS
[5] = tested on: U251 CNS
[6] = tested on: UACC-62 melanoma
[7] = tested on: LOX IMVI melanoma
[8] = tested on: SK-MEL-5 melanoma
[9] = tested on: SK-MEL-28 melanoma
[10] = tested on: PC-3 prostate

Measured: growth

COc1c(O)cc2c(c1OC)-c1ccc(SC)c(=O)cc1C(NC(C)=O)CC2 (stereo not given)
active: [1] -40.6% | [2] -18.9% | [3] -13.2% | [5] 5.68%
inactive: [4] 18.5% | [6] 18.6% | [7] 15.4%

O=C(O)c1ccc(=O)[nH]c1
inactive: [1] 97.5% and 103% | [2] 109% and 97.7% | [3] 101% and 91.6% | [4] 94.4% and 102% | [5] 97.5% and 91% | [8] 101% and 100% | [6] 88.7% and 98.6% | [7] 103% and 93.4% | [9] 106% and 110%

CC(=O)c1cccc(S(=O)(=O)F)c1
inactive: [1] 96.3% | [2] 104% | [3] 117% | [5] 100% | [10] 79% | [8] 110% | [6] 103% | [7] 90.1% | [9] 120%

CC1(C)CN=C(NN=C(/C=C/c2ccc(C(F)(F)F)cc2)/C=C/c2ccc(C(F)(F)F)cc2)NC1
inactive: [4] 37.9% | [10] 24.7%
active: [1] -72% | [2] -83.2% | [3] -88.6% | [9] -90.9%

ClCc1ccc(Cl)c(Cl)c1
inactive: [1] 98.6% | [2] 109% | [3] 104% | [4] 96.6% | [5] 100% | [6] 97.9% | [7] 104% | [9] 111%

O=[N+]([O-])c1c(Cl)cc(Cl)c([N+](=O)[O-])c1Cl
inactive: [1] 85.9% | [2] 100% | [4] 113% | [5] 96.1% | [10] 83.2% | [8] 101% | [6] 108% | [7] 33.6% | [9] 100%

NC(=O)c1c(Br)c(Br)c(Br)c(Br)c1C(=O)O (tested in a mixture with another compound)
inactive: [1] 92.8% and 106% | [2] 106% and 103% | [3] 115% and 95.8% | [4] 96.6% and 104% | [5] 95.4% and 96.2% | [6] 83.7% and 104% | [7] 31.8% and 101% | [9] 110% and 108%

COc1ccc(N(CC(=O)NCCC[Te]c2ccccc2)C(=O)c2ccccc2)cc1
active: [1] 9.28% | [2] -25.5%
inactive: [3] 69.5% | [4] 36.2% | [5] 14.4% | [8] 55.2% | [6] 84.1% | [7] 32.8% | [9] 145%

O=C1C=C(N2CC2)c2ccccc2C1=O
inactive: [1] 79.6% | [2] 73.4% | [3] 90.2% | [4] 82.7% | [5] 65.3% | [8] 59.7% | [6] 97.8% | [7] 39% | [9] 111%

N#CC(C#N)=Cc1cccc(F)c1
inactive: [1] 105% | [2] 104% | [4] 100% | [5] 103% | [10] 100% | [8] 101% | [6] 98.2% | [7] 98.9% | [9] 111%

CCN1C(=O)CC(=O)N(CC)C1=S
inactive: [1] 96.4% | [2] 92.1% | [3] 72.4% | [4] 101% | [5] 105% | [6] 95.5% | [7] 100% | [9] 105%

Cn1cc(-c2csc(-c3cn(CCCCN4CCOCC4)c4ccc(F)cc34)n2)c2cccnc21
inactive: [1] 61.7% | [3] 61.9% | [4] 88.2% | [5] 67.3% | [6] 22.8% | [7] 67.6%
active: [9] -87.1%

O=[N+]([O-])c1cc(Cl)c(Cl)c([N+](=O)[O-])c1Cl
inactive: [4] 103% | [5] 78.7% | [10] 66.8% | [8] 79.1% | [6] 86% | [9] 103%
active: [1] -18.5% | [7] -26.2%

COc1cc2c(cc1OC)[C@@H]1C(=O)c3ccc4c(c3O[C@@H]1CO2)C[C@H](C(C)C)O4
active: [10] 9.13%
inactive: [1] 79.1% | [3] 90.1% | [5] 57.8% | [8] 17.9% | [6] 66.7% | [7] 53% | [9] 98.5%

O=C(NCCCN1CC1)Nc1cccc2ccccc12
inactive: [1] 106% and 100% | [3] 105% and 102% | [4] 88.5% and 95% | [5] 87% and 86.6% | [10] 87.8% and 89.7% | [8] 107% and 93.3% | [6] 98% and 105% | [7] 95.6% and 78.4% | [9] 107% and 115%

NC1CN2CCC1CC2 (stereo not given)
inactive: [1] 99.3% | [3] 73.9% | [4] 101% | [5] 103% | [10] 90.7% | [6] 90.4% | [7] 97.2% | [9] 100%

NC(N)=NC(N)=Nc1ccc(Cl)cc1
inactive: [1] 108% | [3] 77.1% | [4] 105% | [5] 113% | [10] 89.5% | [6] 111% | [7] 110% | [9] 98.9%

CNC(=O)O/N=C(\SC)C(=O)N(C)C
inactive: [1] 105% | [3] 101% | [4] 106% | [5] 101% | [10] 85% | [8] 109% | [6] 111% | [7] 90.4% | [9] 113%

Nc1ccc(S(=O)(=O)F)cc1
inactive: [1] 107% | [3] 99.5% | [4] 105% | [5] 105% | [10] 105% | [8] 106% | [6] 105% | [7] 99.4% | [9] 114%

C/C(=N/OC(=O)N(C)C)c1ccc(Cl)c(Cl)c1
inactive: [2] 95.2% | [3] 116% | [4] 99.4% | [5] 105% | [10] 93.7% | [8] 99.3% | [6] 97.8% | [7] 99.2% | [9] 105%

COc1ccc(CN)cc1OC
inactive: [1] 103% and 100% | [3] 113% and 93.3% | [4] 104% and 103% | [5] 112% and 97.6% | [8] 115% | [6] 111% and 100% | [7] 98.2% and 94.2% | [9] 110% and 116%

O=[N+]([O-])c1ccc(P(=O)(O)O)cc1
inactive: [1] 103% | [3] 80.2% | [4] 108% | [5] 96.2% | [10] 91.3% | [6] 105% | [7] 93.2% | [9] 109%

N#CCc1ccc(CC#N)cc1
inactive: [2] 92.4% | [3] 101% | [4] 93.2% | [5] 93.6% | [10] 91.2% | [8] 101% | [6] 92.3% | [7] 101% | [9] 101%

COc1ccc(/C=C(/C)[N+](=O)[O-])cc1OC
active: [1] -25.4% and -17.4% | [5] -46.5% and -15.8% | [7] -51.5% and -88.8% | [9] -50.9% and 4.89%
inactive: [3] 78.5% and 53.6% | [4] 65.9% and 79.3% | [10] 19.4% and 47.7% | [8] 52.9% and 47.9%

C/C(=C(\c1ccc(OCCN2CCOCC2)cc1)c1ccc(OC(=O)Cc2ccccc2)cc1)c1ccc(Cl)cc1
inactive: [2] 77.1% | [3] 95.7% | [4] 96.3% | [5] 99.2% | [10] 68.2% | [8] 86.6% | [6] 85.4% | [7] 98.6% | [9] 103%

Cc1cc[c-]cc1.Fc1c[c-]c(-c2ccccn2)c(F)c1.N#CCC[PH+](CCC#N)c1ccccc1.[Pt+2]
inactive: [1] 22.1% | [3] 49.9% | [4] 62.3% | [5] 56.9% | [10] 29.4% | [8] 68.6% | [9] 42.7%
active: [7] -2.55%

Clc1ccc(COC(Cn2ccnc2)c2ccc(Cl)cc2Cl)c(Cl)c1 (stereo not given)
39% (inactive) and 3.49% (active): [8]
inactive: [2] 23.4% and 31% | [3] 78.6% and 90.2% | [4] 83.4% and 83.8% | [5] 45.5% and 69.4% | [10] 40.9% and 39.3% | [6] 41.5% and 52.1% | [7] 34% and 47.6% | [9] 81.5%
